# Measurements published in PMC12431657, “Discovery and mechanistic insights of dibenzoylmethane as a broad spectrum inhibitor of coronavirus” (PLOS Pathogens, 2025).
# Structures can show the parent of a compound that is named as a salt. Where two headings read alike, the source gives them in different places. The campaign covered roughly 3,300 compounds. About 95 (3%) showed an effect of 50% or more. This is one part of a sample in which strong results are shown more often than they occur.
# System: HCoV-229E
# Parameters: species or system Huh-7; HTS, protection from HCoV-229E induced cell death, luminescent cell viability (CellCounting-Lite 2.0), inhibition rate
# Details: 24 h post infection, 1 h compound pre-incubation, 10 µM, inhibitor
SMILES,229E Inhibition rate [%],"229E Inhibition rate (229E Inhibition rate, 24 h) [%]"
C/C(=C\CC[C@@H](C)[C@H]1CC[C@@]2(C)C3=CC[C@H]4C(C)(C)[C@@H](O)CC[C@]4(C)C3=CC[C@]12C)CO [Ganoderol B],7.7,
C=C(CC[C@@H](C(=O)O)[C@H]1[C@H](O)C[C@@]2(C)C3=CC[C@H]4C(C)(C)[C@@H](O)CC[C@]4(C)C3=CC[C@]12C)C(C)C [Dehydrotumulosic acid],8.5,
CC1(C)O[C@H]2CC(=O)OC[C@]23[C@H]2CC[C@@]4(C)[C@H](c5ccoc5)OC(=O)[C@H]5O[C@]54[C@]2(C)[C@@H](O)C(=O)[C@@H]13 [Rutaevin],0,
"COc1cc(O)cc(OC)c1 [3,5-Dimethoxyphenol]",32.7,
"COc1cc(OC)cc(OC)c1 [1,3,5-Trimethoxybenzene]",55.2,
"COc1ccc(OC)cc1 [1,4-Dimethoxybenzene]",21,
O=C1N[C@@H](Cc2ccccc2)C(=O)N2CCC[C@@H]12 [Cyclo(L-Phe-L-Pro)],11.1,
CCCCCCCCCCCCCCCc1cc(O)cc(O)c1 [5-Pentadecylresorcinol],51.7,
CCCCCCCCCCCC1=C(O)C(=O)C=C(O)C1=O [Embelin],12.3,
Oc1ccc(CCc2cc(O)cc(O)c2)cc1 [Dihydroresveratrol],10.7,
O=c1c(O)c(-c2ccc(O)cc2)oc2c(O)c(O)cc(O)c12 [Herbacetin],0,
O=C1CCC[C@@H]2[C@H]3CCCN4CCC[C@@H](CN12)[C@H]34 [Allomatrine],8.4,
COC[C@@H]1Cc2cc(OC)c3c(c2[C@H](c2ccc(OC)c(OC)c2)[C@H]1COC)OCO3 [Hypophyllanthin],24.8,
C=C1C(=O)O[C@H]2C[C@@H](C)[C@@H]3C=CC(=O)[C@@]3(C)[C@@H](OC(C)=O)[C@H]12 [Bigelovin],4.5,
C=C1C(=O)O[C@H]2C[C@@H](C)[C@@H]3[C@@H](OC(C)=O)C[C@H](O)[C@@]3(C)[C@@H](OC(C)=O)[C@H]12 [Britannin],3,
C=C1C(=O)O[C@H]2C[C@@H](C)[C@@H]3CCC(=O)[C@@]3(C)[C@@H](OC(C)=O)[C@H]12 [Ergolide],57.9,
CC1(C)O[C@H]2CC(=O)OC[C@@]23[C@H]1CC(=O)[C@@]1(C)C2=CC(=O)O[C@@H](c4ccoc4)[C@]2(C)CC[C@@H]13 [Deoxylimonin],9.8,
CC(=O)O[C@@]12CO[C@@H]1C[C@@H](O)[C@@]1(C)C(=O)[C@H](O)C3=C(C)[C@@H](OC(=O)[C@H](O)[C@@H](NC(=O)c4ccccc4)c4ccccc4)C[C@@](O)([C@@H](OC(=O)c4ccccc4)[C@H]21)C3(C)C [7-Epi 10-desacetyl paclitaxel],21.4,
O=C(N[C@H](COC(=O)[C@H](Cc1ccccc1)NC(=O)c1ccccc1)Cc1ccccc1)c1ccccc1 [Asperphenamate],18,
CCCCCCCC/C=C\CCCCCCCC(=O)O [Oleic acid],,9.2
CCCCCC/C=C\CCCC(=O)O [cis-5-Dodecenoic acid],63.5,
CCCCC/C=C\C/C=C\CCCCCCCC(=O)NCc1ccccc1 [N-Benzyllinoleamide],24.5,
CCCCCCCCCCC/C=C\CCCCC(=O)O [Petroselinic acid],0,

SMILES,229E Inhibition rate [%],"229E Inhibition rate (229E Inhibition rate, 24 h) [%]"
CCCCCCCCCCCCCCCCCC(=O)NCc1ccccc1 [N-Benzyloctadecanamide],46.3,
CCCCCCCC/C=C\CCCCCCCC(=O)NCc1ccccc1 [N-Benzyloleamide],52.8,
Nc1nc(=O)n([C@H]2C[C@H](O)[C@@H](CO)O2)cc1CO [5-Hydroxymethyl-2’-deoxycytidine],0,
OC[C@H]1OC(O)[C@H](O)[C@H](O)[C@@H]1O (stereo partly drawn) [D-Allose],0,
C=C(C)[C@@H]1CC[C@]2(COC(C)=O)CC[C@]3(C)[C@H](CC[C@@H]4[C@@]5(C)CC[C@H](OC(C)=O)C(C)(C)[C@@H]5CC[C@]43C)[C@@H]12 [Betulin diacetate],4.9,
O=c1ccc2cc3ccoc3c(O)c2o1 [Xanthotoxol],35.1,
"CC(C)=CC[C@@H](OC(=O)C=C(C)C)C1=CC(=O)c2c(O)ccc(O)c2C1=O [β,β-Dimethylacrylshikonin]",50.2,
CC(=O)O[C@@H](CC=C(C)C)C1=CC(=O)c2c(O)ccc(O)c2C1=O [Acetylalkannin],10.1,
"CC(C)=CC[C@H](OC(=O)C=C(C)C)C1=CC(=O)c2c(O)ccc(O)c2C1=O [β,β-Dimethylacrylalkannin]",17.4,
C[n+]1cccc(C(=O)[O-])c1 [Trigonelline],,7.5
O=c1cc(-c2ccccc2)oc2cc(O[C@@H]3O[C@H](CO)[C@@H](O)[C@H](O)[C@H]3O)c(O)c(O)c12 [Oroxin A],34.7,
CC(=O)c1ccccc1 [Acetophenone],31.9,
CC(=O)c1ccc[nH]1 [2-Acetylpyrrole],51.6,
O=C(O)c1ccc[nH]1 [Pyrrole-2-carboxylic acid],6.8,
CCCCCCCCC1=C(CCCCCCCC(=O)O)C1 [Sterculic acid],20,
CC(=O)NCCCCN [N-Acetylputrescine hydrochloride],17.4,
CC(=O)NCCCCCN [N-(5-Aminopentyl)acetamide],61.9,
CC(=O)NCCCCNCCCN [N8-Acetylspermidine dihydrochloride],37.4,
C[C@@]1(C(=O)O)CC[C@]2(C)CC[C@]3(C)C4=CC(=O)c5c(cc(O)c(O)c5C=O)[C@]4(C)CC[C@@]3(C)[C@@H]2C1 [Demethylzeylasteral],6.3,
CCCCCCC/C=C/C(=O)CCc1ccc(O)c(OC)c1 [[8]-Shogaol],39.3,
C/C=C1/CN2[C@@H]3C[C@@]45c6ccccc6N[C@]4(O3)[C@@H]2C[C@@H]1[C@H]5C(=O)OC [Picrinine],51.7,
C/C=C1/CN2[C@H]3Cc4c([nH]c5ccccc45)[C@]2(O)C[C@@H]1[C@@]3(CO)C(=O)OC [16-Epivoacarpine],7.1,
C/C=C1/CN2CCc3c([nH]c4ccccc34)[C@@H]2C[C@@H]1/C(=C/OC)C(=O)OC [Geissoschizine methyl ether],0,
